Source: PubChem (The Scripps Research Institute Molecular Screening Center)
pPAFAH inh – inhibitors of human plasma PAF acetylhydrolase (pPAFAH) | 330,000 tested, 1.5% active | inhibition, % at 3.39 µM | Q13093 | recombinant pPAFAH, FP-rhodamine probe fluorescence polarization;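 active = inhibition above the mean inhibition across the screen plus 3 SD, cut at about 25% in these data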;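 also: inhibitors block binding of the rhodamine activity-based probe so polarization drops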
PME-1 primary – blocks human protein phosphatase methylesterase 1; AID 2130; recombinant PME-1, FP-Rh probe fluorescence polarization; inhibition, % at 5.9 µM; 320,000 tested, 0.53% active;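 active = inhibition above the campaign mean of all compounds plus 3 SD, cut at about 26% in these data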;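 also: competitive labeling of PME-1 active site by serine hydrolase directed probe; inhibitors block probe labeling so polarization falls and inhibition rises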
PAFAH1B2 FP inh – PAFAH1B2 (human) inhibition | recombinant PAFAH1B2, FP-rhodamine activity probe, fluorescence polarization | AID 492953 | P68402 | inhibition, % at 3.39 µM | 340,000 tested, 1.2% active;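 active = inhibition above the mean of all tested compounds plus 3 SD, cut at about 24% in these data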
Target sequence (P68402 whole entry, looked up): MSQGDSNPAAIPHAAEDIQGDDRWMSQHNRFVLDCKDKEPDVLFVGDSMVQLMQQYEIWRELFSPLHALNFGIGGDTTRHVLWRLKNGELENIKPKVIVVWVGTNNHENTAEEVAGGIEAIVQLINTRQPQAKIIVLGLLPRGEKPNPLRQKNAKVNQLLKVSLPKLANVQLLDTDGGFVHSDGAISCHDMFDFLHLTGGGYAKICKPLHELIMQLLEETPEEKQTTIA
PAFAH1B3 inh – PAFAH1B3 (human) inhibition; AID 492972; 340,000 tested, 0.28% active; recombinant PAFAH1B3, FP-rhodamine probe, fluorescence polarization; inhibition, % at 3.39 µM; Q15102;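 active = inhibition above the screen-wide average of all tested compounds plus 3 SD, cut at about 25% in these data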
Target sequence (Q15102 whole entry, looked up): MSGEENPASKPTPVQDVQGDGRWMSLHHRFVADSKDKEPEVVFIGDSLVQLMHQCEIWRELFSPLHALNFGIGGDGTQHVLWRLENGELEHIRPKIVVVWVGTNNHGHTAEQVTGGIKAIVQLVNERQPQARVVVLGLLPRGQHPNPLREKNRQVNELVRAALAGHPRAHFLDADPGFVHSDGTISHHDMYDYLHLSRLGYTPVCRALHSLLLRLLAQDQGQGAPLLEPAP
Fam108B counter – blocks mouse Fam108B hydrolase in RBBP9 counter-screen | recombinant Fam108B, FP-Rh probe fluorescence polarization | inhibition, % at 9.51 µM | 300,000 tested, 0.33% active;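 active = inhibition above the screen mean inhibition plus 3 SD, computed separately per campaign, cut at about 18% in these data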;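 also: inhibitors lower polarization as less probe binds the enzyme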
PAFAH2 inh – inhibitors of human PAFAH2; inhibition, % at 3.39 µM; recombinant PAFAH2, FP-rhodamine activity probe, fluorescence polarization; AID 492956; 340,000 tested, 0.99% active;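 active = inhibition above the mean over all tested compounds plus 3 SD, cut at about 30% in these data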;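 also: inhibitors block probe labeling of enzyme so polarization drops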
PAFAH2 FP conf – confirmation of human PAFAH2 inhibitors | shares compounds with PAFAH2 inh | recombinant PAFAH2, FP-rhodamine activity probe, fluorescence polarization | inhibition, % at 3.39 µM | 2,300 tested, 65% active | AID 493030;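 active = mean inhibition over three repeats above a set limit taken from the earlier primary screen, cut at about 30% in these data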;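 also: inhibitor blocks binding of rhodamine activity probe so polarization falls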
Each line names hits and unclear results; the compound was inactive in the other large screens (follow-up assays come after a bar, where shown). An excerpt weighted towards active compounds, which were near 2.9% of everything screened.

Cc1cc(C(=O)OCC(=O)NC2CCCC(C)C2C)c(C)o1 (stereo not given)	PAFAH2 inh 81.6 (no result: PME-1 primary, Fam108B counter) | PAFAH2 FP conf 66.7
CCOc1ccc(NC(=O)COC(=O)c2n[nH]c3ccccc23)cc1	PAFAH2 inh 62 (no result: PME-1 primary, Fam108B counter) | PAFAH2 FP conf 37
CCOc1ccc(N(CC)C(=O)c2nn(-c3ccc(OC)cc3)c(=O)c3c2c2ccccc2n3C)cc1	none
COc1ccc(/C=C/C(=O)OCC(=O)NCc2ccco2)cc1OC	PAFAH2 inh 49 | PAFAH2 FP conf 38
CCOc1ncccc1C(=O)OCC(=O)NC1CCCCCC1	PAFAH2 inh 84.1 (no result: pPAFAH inh, PME-1 primary, Fam108B counter) | PAFAH2 FP conf 79.0
CCCNC(=O)COC(=O)/C=C/c1cccc(F)c1	PAFAH2 inh 33 | PAFAH2 FP conf inactive
Cc1ccccc1C(=O)OC(C)C(=O)NCc1ccc2c(c1)OCO2 (stereo not given)	none (no result: Fam108B counter)
CSc1ncccc1C(=O)OCC(=O)NC12CC3CC(CC(C3)C1)C2	PAFAH2 inh 72.0 (no result: PME-1 primary, Fam108B counter) | PAFAH2 FP conf 72.3
N#CC1(NC(=O)COC(=O)c2ccc(-c3ccc(O)cc3)cc2)CCCCC1	PAFAH2 inh 75.8 (no result: Fam108B counter) | PAFAH2 FP conf 72.4
O=C(NNC(=S)NC(=O)c1cccc([N+](=O)[O-])c1)c1ccc(Br)cc1	none
COC(=O)c1sccc1-c1ccc(/C=N/OC(=O)c2cccs2)o1	PAFAH2 inh 50 | PAFAH2 FP conf inactive
COc1ccc(N2CC(O)=C(c3nc(-c4ccc(F)cc4)cs3)C2=N)cc1Cl	none
Cc1c(NC(=S)N/N=C/c2ccc(O)cc2)c(=O)n(-c2ccccc2)n1C	none
CCOc1ccccc1C(=O)OCC(=O)Nc1cccc(S(=O)(=O)N2CCCC2)c1	PAFAH2 inh 73 (no result: PME-1 primary, Fam108B counter) | PAFAH2 FP conf 52
COC(=O)c1ccc(/C=C/C(=O)OCC(=O)NCc2cccs2)cc1	none (no result: PME-1 primary, Fam108B counter)
CC(C)CC(NC(=O)C1CCC(=O)N1C(=O)OCc1ccccc1)C(=O)NC(Cc1ccccc1)C(N)=O (stereo not given)	PAFAH2 inh 52.2 | PAFAH2 FP conf 47.7
COc1cc(/C=C/C(=O)OCC(=O)NCc2ccco2)ccc1OC(F)F	PAFAH2 inh 39 | PAFAH2 FP conf inactive
N=C1/C(=C/c2ccc(Br)o2)C(=O)N=C2SC(CC(=O)N3CCCC3)=NN12	PAFAH2 inh 31.4 | PAFAH2 FP conf inactive
CSc1ccc(/C=C/C(=O)OCC(=O)NCC2CCCO2)cc1 (stereo not given)	PAFAH2 inh 39 (no result: Fam108B counter) | PAFAH2 FP conf inactive
COc1cc(/C=C/C(=O)OCC(=O)Nc2ccc3c(c2)OCCO3)ccc1O	PAFAH2 inh 75 | PAFAH2 FP conf 80
COc1cc(N)c(Cl)cc1C(=O)OCC(=O)NC1CCCC1	PAFAH2 inh 48 | PAFAH2 FP conf 34
c1csc(-c2nc(NCCCN3CCOCC3)c3ccccc3n2)c1	none
CS(=O)(=O)c1ccccc1C(=O)NCCC(c1ccccc1)c1ccccc1	none
O=C(COC(=O)c1ccc(Cl)cc1)NCC1CCCCC1	PAFAH2 inh 59 (no result: PME-1 primary, Fam108B counter) | PAFAH2 FP conf 60
O=C(COC(=O)/C=C/c1cccs1)Nc1ccc(Cl)cc1F	PAFAH2 inh 52.0 (no result: PME-1 primary, Fam108B counter) | PAFAH2 FP conf 58.0
O=C(OCC(=O)c1cccc2ccccc12)c1ccc(CO)cc1	PAFAH2 inh 47.6 | PAFAH2 FP conf inactive
Cc1ccc(NC(=O)CN(C)C(=O)CSc2nnc(NC(C)C)s2)cc1	none (no result: pPAFAH inh, PME-1 primary, Fam108B counter)
Nc1ncn(CC(=O)c2ccccc2)n1	none
O=C(COC(=O)c1cccnc1Cl)NC1CCCCCC1	PAFAH2 inh 73.3 (no result: PME-1 primary, Fam108B counter) | PAFAH2 FP conf 66.3
COc1ccc2c(c1)NC(c1ccc(N(C)C)cc1)c1cccn1-2 (stereo not given)	none
COc1ccc(S(=O)(=O)NCc2ccc3c(c2)cc(C)n3C)cc1	none
O=C(COC(=O)COc1ccc(Cl)cc1)Nc1ccc(N2CCOCC2)cc1	none
CCOc1ncccc1C(=O)OCC(=O)Nc1cccc(C(C)=O)c1	PAFAH2 inh 61.5 | PAFAH2 FP conf 55.4
O=C1/C(=C/c2ccc(O)c([N+](=O)[O-])c2)SC(=S)N1Cc1ccccc1	none
O=C(COC(=O)c1ccc2ncsc2c1)Nc1ccccc1Br	PAFAH2 inh 62.7 (no result: Fam108B counter) | PAFAH2 FP conf 43.0
NC(=S)N/N=C/c1ccc(-c2ccccc2)o1	none
Cc1ccc(NC(=O)COC(=O)c2c[nH]c3ccccc23)cc1C	PAFAH2 inh 70.6 (no result: Fam108B counter) | PAFAH2 FP conf 71.2
COc1ccc(/C=C/C(=O)OCC(=O)Nc2ccc(Cl)c(S(=O)(=O)N(C)C)c2)cc1OC	PAFAH2 inh 83.8 | PAFAH2 FP conf 75.1
CN(CC(=O)Nc1ccccc1Cl)C(=O)c1ccc(-c2cccc(C(F)(F)F)c2)o1	none
O=C(COC(=O)/C=C/c1ccccc1)NCC1CCCO1 (stereo not given)	PAFAH2 inh 37 | PAFAH2 FP conf inactive
Oc1ccc(-c2csc(Nc3ncccn3)n2)c(O)c1	none
CCN(CC)C(=O)COC(=O)c1ccc(C)c(NC(=O)c2ccco2)c1	none
CC1(C)CC(=O)C/C(=N/NC(=O)COc2ccc(Cl)cc2Cl)C1	PAFAH2 inh 39.8 | PAFAH2 FP conf inactive
CNC(=O)c1sc(Nc2cc(C)ccc2C)nc1C	none
COc1ccc(-n2c(NNC(C)=O)nc3sc4c(c3c2=O)CCCC4)cc1	none
CC(=O)Nc1ccc(C(=O)OCC(=O)Nc2ccccc2Sc2ccccc2)cc1	none
C=CCNC(=O)c1cn(CC)c2cc(N3CCN(C(=O)c4ccco4)CC3)c(F)cc2c1=O	none
Cc1cccc(C(=O)NNc2ncnc3c2cnn3C)c1	none
O=C(CSc1nc2ccccc2c(=O)n1Cc1ccco1)N1CCCCCC1	none
O=C(COC(=O)/C=C/c1cccc(F)c1)Nc1ccccc1	PAFAH2 inh 76 | PAFAH2 FP conf 82
COc1cc(OC)c(NS(=O)(=O)c2cc(C(=O)OCC(=O)NCC3CCCO3)ccc2OC)cc1Cl (stereo not given)	PAFAH2 inh 70.5 | PAFAH2 FP conf 52.1
O=C(OCc1nnc(-c2ccccc2)o1)c1ccccc1	PAFAH2 inh 57.2 | PAFAH2 FP conf 50.2
O=C(/C=C/c1ccccc1)OCN1C(=O)c2ccccc2C1=O	PAFAH2 inh 32.9 | PAFAH2 FP conf inactive
Cc1ccccc1N/C(SCc1ccc(Cl)cc1)=C(/C#N)C(=O)NCc1ccco1	none
CCCCOC(=O)n1c(=O)oc2ccc(S(=O)(=O)N3CCCCC3)cc21	PAFAH2 inh 65.7 | PAFAH2 FP conf 61.3
CCOc1ccc(C(=O)OCC(=O)NCC2CCCO2)cc1 (stereo not given)	PAFAH2 inh 48.0 (no result: PME-1 primary, Fam108B counter) | PAFAH2 FP conf inactive
COCCn1c(N2CCN(c3ccc(OC)cc3)CC2)nc2c1c(=O)[nH]c(=O)n2C	none
S=c1oc(-c2ccncc2)nn1CCc1ccncc1	none
COc1cccc(N/N=C/c2cccc(Br)c2O)c1	none
CC(=NNc1nc2ccccc2s1)c1ncccn1	none (no result: pPAFAH inh, PME-1 primary, Fam108B counter)
